# Source: the supplement of paper PMC8728848
# The full list was thinned out, with the strongest signals kept by preference.
# Legend:
# Assay in all cases: glycan array binding signal (z-score within array); higher = stronger binding
# Details in all cases: glycan notation: IUPAC condensed, linker removed
# [1] = molecular target: Fuc(a1-2)Gal(b1-3)GlcNAc(b1-3)Gal(b1-4)Glc
# Procedure, shortened: (§1)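 Glycan array data came from 3228 arrays in the Consortium for Functional Glycomics database, and only arrays with an available protein sequence were kept. Glycan names were put into IUPAC-condensed notation, and columns mapping to the same glycan were averaged. The binding signal is a within-array Z-score, averaged across arrays of one protein sequence run at different concentrations or buffers and across linkers. A negative Z-score can be read as non-binding.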
# [2] = molecular target: Fuc(a1-2)[Gal(a1-3)]Gal(b1-3)GlcNAc
# Procedure, shortened: as §1
# [3] = molecular target: Fuc(a1-2)[Gal(a1-3)]Gal(b1-4)Glc
# Procedure, shortened: as §1
# Gal(b1-3)Gal(b1-4)GlcNAc = molecular target: Gal(b1-3)Gal(b1-4)GlcNAc
# Procedure, shortened: as §1
# Gal(b1-3)GalNAc = molecular target: Gal(b1-3)GalNAc
# Procedure, shortened: as §1
# [4] = molecular target: Gal(b1-4)GalNAc(b1-3)[Fuc(a1-2)]Gal(b1-4)GlcNAc
# Procedure, shortened: as §1
# [5] = molecular target: Gal(b1-4)GlcNAc(b1-3)Gal(b1-4)GlcNAc
# Procedure, shortened: as §1
# Gal3S(b1-3)GlcNAc = molecular target: Gal3S(b1-3)GlcNAc
# Procedure, shortened: as §1
# Gal6S(b1-4)Glc6S = molecular target: Gal6S(b1-4)Glc6S
# Procedure, shortened: as §1
# Gal6S(b1-4)GlcNAc = molecular target: Gal6S(b1-4)GlcNAc
# Procedure, shortened: as §1
# GalNAc(b1-3)Gal = molecular target: GalNAc(b1-3)Gal
# Procedure, shortened: as §1
# GlcNAc(b1-4)GlcNAc = molecular target: GlcNAc(b1-4)GlcNAc
# Procedure, shortened: as §1
# Man(a1-2)Man(a1-3)Man = molecular target: Man(a1-2)Man(a1-3)Man
# Procedure, shortened: as §1
# [6] = molecular target: Man(a1-2)Man(a1-3)[Man(a1-2)Man(a1-6)]Man(a1-6)[Man(a1-2)Man(a1-2)Man(a1-3)]Man(b1-4)GlcNAc(b1-4)GlcNAc
# Procedure, shortened: as §1
# [7] = molecular target: Neu5Ac(a2-3)Gal(b1-3)GlcNAc
# Procedure, shortened: as §1
# [8] = molecular target: Neu5Ac(a2-3)Gal(b1-3)GlcNAc(b1-3)Gal(b1-3)GlcNAc
# Procedure, shortened: as §1
# [9] = molecular target: Neu5Ac(a2-3)Gal(b1-3)[Fuc(a1-4)]GlcNAc
# Procedure, shortened: as §1
# [10] = molecular target: Neu5Ac(a2-3)Gal(b1-3)[Neu5Ac(a2-3)Gal(b1-4)]GlcNAc
# Procedure, shortened: as §1
# [11] = molecular target: Neu5Ac(a2-3)Gal(b1-4)GlcNAc(b1-3)Gal(b1-4)GlcNAc(b1-3)Gal(b1-4)GlcNAc
# Procedure, shortened: as §1
# [12] = molecular target: Neu5Ac(a2-3)Gal(b1-4)GlcNAc(b1-3)Gal(b1-4)[Fuc(a1-3)]GlcNAc
# Procedure, shortened: as §1
# [13] = molecular target: Neu5Ac(a2-3)Gal6S(b1-4)[Fuc(a1-3)]GlcNAc
# Procedure, shortened: as §1
# Neu5Ac(a2-3)GalNAc = molecular target: Neu5Ac(a2-3)GalNAc
# Procedure, shortened: as §1
# [14] = molecular target: Neu5Ac(a2-6)Gal(b1-4)GlcNAc
# Procedure, shortened: as §1
# [15] = molecular target: Neu5Ac(a2-6)Gal(b1-4)GlcNAc(b1-2)Man(a1-6)[GlcNAc(b1-2)Man(a1-3)]Man(b1-4)GlcNAc(b1-4)GlcNAc
# Procedure, shortened: as §1
# [16] = molecular target: Neu5Ac(a2-6)Gal(b1-4)GlcNAc(b1-3)Gal(b1-4)GlcNAc
# Procedure, shortened: as §1
# Neu5Gc(a2-6)GalNAc = molecular target: Neu5Gc(a2-6)GalNAc
# Procedure, shortened: as §1
binder,measurement,setting,value
"mLPHN-1 (Mus musculus), Q80TR1 (protein) MARLAAALWSLCVTTVLVTSATQGLSRAGLPFGLMRRELACEGYPIELRCPGSDVIMVENANYGRTDDKICDADPFQMENVQCYLPDAFKIMSQRCNNRTQCVVVAGSDAFPDPCPGTYKYLEVQYDCVPYIFVCPGTLQKVLEPTSTHESEHQSGAWCKDPLQAGDRIYVMPWIPYRTDTLTEYASWEDYVAARHTTTYRLPNRVDGTGFVVYDGAVFYNKERTRNIVKYDLRTRIKSGETVINTANYHDTSPYRWGGKTDIDLAVDENGLWVIYATEGNNGRLVVSQLNPYTLRFEGTWETGYDKRSASNAFMVCGVLYVLRSVYVDDDSEAAGNRVDYAFNTNANREEPVSLAFPNPYQFVSSVDYNPRDNQLYVWNNYFVVRYSLEFGPPDPSAGPATSPPLSTTTTARPTPLTSTASPAATTPLRRAPLTTHPVGAINQLGPDLPPATAPAPSTRRPPAPNLHVSPELFCEPREVRRVQWPATQQGMLVERPCPKGTRGIASFQCLPALGLWNPRGPDLSNCTSPWVNQVAQKIKSGENAANIASELARHTRGSIYAGDVSSSVKLMEQLLDILDAQLQALRPIERESAGKNYNKMHKRERTCKDYIKAVVETVDNLLRPEALESWKDMNATEQVHTATMLLDVLEEGAFLLADNVREPARFLAAKQNVVLEVTVLNTEGQVQELVFPQEYPSENSIQLSANTIKQNSRNGVVKVVFILYNNLGLFLSTENATVKLAGEAGTGGPGGASLVVNSQVIAASINKESSRVFLMDPVIFTVAHLEAKNHFNANCSFWNYSERSMLGYWSTQGCRLVESNKTHTTCACSHLTNFAVLMAHREIYQGRINELLLSVITWVGIVISLVCLAICISTFCFLRGLQTDRNTIHKNLCINLFLAELLFLVGIDKTQYEVACPIFAGLLHYFFLAAFSWLCLEGVHLYLLLVEVFESEYSRTKYYYLGGYCFPALVVGIAAAIDYRSYGTEKACWLRVDNYFIWSFIGPVSFVIVVNLVFLMVTLHKMIRSSSVLKPDSSRLDNIKSWALGAIALLFLLGLTWAFGLLFINKESVVMAYLFTTFNAFQGVFIFVFHCALQKKVHKEYSKCLRHSYCCIRSPPGGTHGSLKTSAMRSNTRYYTGTQSRIRRMWNDTVRKQTESSFMAGDINSTPTLNRGTMGNHLLTNPVLQPRGGTSPYNTLIAESVGFNPSSPPVFNSPGSYREPKHPLGGREACGMDTLPLNGNFNNSYSLRSGDFPPGDGGPEPPRGRNLADAAAFEKMIISELVHNNLRGASGGAKGPPPEPPVPPVPGVSEDEAGGPGSADRAEIELLYKALEEPLLLPRAQSVLYQSDLDESESCTAEDGATSRPLSSPPGRDSLYASGANLRDSPSYPDSSPEGPNEALPPPPPAPPGPPEIYYTSRPPALVARNPLQGYYQVRRPSHEGYLAAPSLEGPGPDGDGQMQLVTSL",glycan array binding signal (z-score),[1],0.213
same,glycan array binding signal (z-score),[2],15.8
same,glycan array binding signal (z-score),[3],-0.219
same,glycan array binding signal (z-score),Gal(b1-3)Gal(b1-4)GlcNAc,0.16
same,glycan array binding signal (z-score),Gal(b1-3)GalNAc,0.025
same,glycan array binding signal (z-score),[4],1.66
same,glycan array binding signal (z-score),[5],-0.105
same,glycan array binding signal (z-score),Gal3S(b1-3)GlcNAc,2.08
same,glycan array binding signal (z-score),Gal6S(b1-4)Glc6S,1.13
same,glycan array binding signal (z-score),Gal6S(b1-4)GlcNAc,1.27
same,glycan array binding signal (z-score),GalNAc(b1-3)Gal,0.793
same,glycan array binding signal (z-score),GlcNAc(b1-4)GlcNAc,-0.282
same,glycan array binding signal (z-score),Man(a1-2)Man(a1-3)Man,-0.173
same,glycan array binding signal (z-score),[6],0.551
same,glycan array binding signal (z-score),[7],0.014
same,glycan array binding signal (z-score),[8],-0.317
same,glycan array binding signal (z-score),[9],0
same,glycan array binding signal (z-score),[10],-0.26
same,glycan array binding signal (z-score),[11],-0.433
same,glycan array binding signal (z-score),[12],-0.402
same,glycan array binding signal (z-score),[13],-0.065
same,glycan array binding signal (z-score),Neu5Ac(a2-3)GalNAc,0.587
same,glycan array binding signal (z-score),[14],0.157
same,glycan array binding signal (z-score),[15],-0.261
same,glycan array binding signal (z-score),[16],-0.422
same,glycan array binding signal (z-score),Neu5Gc(a2-6)GalNAc,1.3
